GLP1R ag: qHTS of GLP-1 Receptor Agonists. Glucagon-like peptide 1 receptor (Homo sapiens), P43220. HEK293 GLP-1R CRE-luciferase, luminescence, 4-6 h; cells express a hypersensitive GLP-1R form. Potency, µM (doses to about 45.6 µM), usual class: activators. hit rate 0.007% among 380,000. AID 624172, 2012
GLP1R inv ag: qHTS of GLP-1 Receptor Inverse Agonists (Inhibition Mode) | Glucagon-like peptide 1 receptor (Homo sapiens), P43220 | HEK293 GLP-1R CRE-luciferase, luminescence, 24 h; GLP-1R form is constitutively active | Potency, µM (titrated, usually from 38.3 µM), actives largely listed as inhibitors | hit rate 1.6% among 410,000 | AID 624417, 2012; further: nearly all actives have a fitted effect of over 55% in size
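HEK293 cells stably co-expressing a cAMP-responsive luciferase reporter and constitutively active GLP-1R were seeded, incubated 12 h, then exposed to compounds for 24 h at 37 C. Luminescence was read 12 min after detection reagent; inverse agonists lower signal.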
hERG WT inh: qHTS for Inhibitors of KCHN2 3.1: Wildtype qHTS | hit rate 0.37% among 340,000 | activity change, % at 1.84 µM | AID 720551, 2013 | U2OS, BacMam KCNH2, thallium flux FluxOr; stronger effect = lower value;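 active means maximum activity change below -70%; inconclusive means maximum activity change between -70% and -50%; inactive means maximum activity change above -50%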
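U2OS cells transduced with wild-type KCNH2 virus are loaded with FluxOr dye for 45 min, and thallium flux is measured in kinetic reads before and after stimulation buffer. Rate constants are normalized to DMSO controls.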
KCNH2 3.1 block: qHTS for Inhibitors of KCHN2 3.1: Mutant qHTS | Potassium voltage-gated channel subfamily H member 2, brain isoform KCNH2 3.1 (human) | U2OS KCNH2 3.1, thallium flux FluxOr; stronger effect = lower value | activity change, % (tested at about 1.8 µM) | hit rate 0.95% among 340,000;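 active means maximum activity change below -70%; inconclusive means maximum activity change from -70% to -50%; inactive means maximum activity change above -50%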;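 further: thallium influx rate constant from kinetic fluorescence after stimulation buffer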
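Kinetic fluorescence (2 min after stimulation buffer) measures Tl+ influx through KCNH2 3.1 expressed by viral transduction in U2OS cells; the rate constant is normalized against DMSO controls serving as positive and negative references.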
GLP1R cytotox: qHTS of GLP-1 Receptor Inverse Agonists: Cytotox Screen; hit rate 0.13% among 410,000; Potency, µM (highest dose often 38.3 µM), most hits filed as inhibitors; AID 624418, 2012; HEK293 cAMP-luciferase reporter cells, luminescence, 24 h;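 further: loss of luciferase light is scored as toxicity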
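Cells in DMEM/10% Nu serum/1% pen-strep, 1536-well format. Pre-incubated 12 h, dosed with 23 nL compound, incubated a further 24 h. Luciferase detection, 12 min at room temp, luminescence.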
GLS inh: qHTS for Inhibitors of Glutaminase (GLS) | Glutaminase kidney isoform, mitochondrial (Homo sapiens), O94925 | GLS enzymatic activity, qHTS titration | Potency, µM (series often up to 45.5 µM), most hits filed as inhibitors | hit rate 0.21% among 410,000 | AID 624170, 2012
Target sequence (O94925 whole entry, looked up, canonical isoform): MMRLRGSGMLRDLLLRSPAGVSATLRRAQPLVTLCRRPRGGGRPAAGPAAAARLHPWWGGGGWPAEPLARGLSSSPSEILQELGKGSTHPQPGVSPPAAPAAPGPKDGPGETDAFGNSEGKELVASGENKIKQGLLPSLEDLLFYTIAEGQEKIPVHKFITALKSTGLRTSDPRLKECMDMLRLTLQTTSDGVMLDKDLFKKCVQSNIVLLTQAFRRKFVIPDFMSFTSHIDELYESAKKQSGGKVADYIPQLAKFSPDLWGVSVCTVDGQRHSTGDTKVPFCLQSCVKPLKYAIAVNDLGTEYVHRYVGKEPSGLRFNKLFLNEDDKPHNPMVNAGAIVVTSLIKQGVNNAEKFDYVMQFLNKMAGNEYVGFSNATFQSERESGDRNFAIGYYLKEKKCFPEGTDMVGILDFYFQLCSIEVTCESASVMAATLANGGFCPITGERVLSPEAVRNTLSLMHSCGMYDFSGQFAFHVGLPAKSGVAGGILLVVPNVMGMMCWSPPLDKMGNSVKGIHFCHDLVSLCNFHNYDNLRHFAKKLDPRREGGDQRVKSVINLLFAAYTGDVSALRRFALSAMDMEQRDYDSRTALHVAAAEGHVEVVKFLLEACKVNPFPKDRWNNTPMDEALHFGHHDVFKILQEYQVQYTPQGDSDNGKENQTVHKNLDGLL
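Coupled fluorescence readout: glutamate oxidase/HRP/Amplex Red detect glutamate formed by hKGA from L-glutamine (1 mM solution added). Buffer 45 mM KH2PO4 pH 8.2, 0.02% Tween-20; reads at t0 and 30 min RT.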
A number is an active result; 0 = inactive; ? = inconclusive; - = no result given; [ ] = remark or other dose. Compounds with a hit are over-represented: about 2.8% of the library has one in this group of screens. Unless noted, the call rests on the fitted dose curve; in most records, active means well fitted curve in the direction sought with a large enough effect; inconclusive means small, poorly fitted or top-dose-only effect, or another doubt; inactive means no such curve, though single readings can be large; an effect the other way counts as inactive or inconclusive.

SMILES | GLP1R ag | GLP1R inv ag | hERG WT inh | KCNH2 3.1 block | GLP1R cytotox | GLS inh
COc1ccc(C(=O)Nc2ccnc(-c3cccnc3)n2)cc1 | 0 | 0 | 0 | 0 | 0 | 0
CS(=O)(=O)N1Cc2ccccc2CC1C(=O)O (configuration not stated) | 0 | 0[7.66 µM] | 0 | -95 | 0[7.66 µM] | 0
CCOC(=O)Cn1c(=O)n(-c2ccccc2OC)c2nc(-c3ccccc3)nc(C(N)=O)c21 | 0 | ? | - | - | 0 | 0
COc1ccc(NC(=O)c2coc3ccccc23)cc1OC | 0 | 0 | -341 | 0 | 0 | 0
CCN1CCN(Cc2ccc(NC(=O)c3ccc(C)c(NC(=O)c4c[nH]c5cc(C(F)(F)F)ccc5c4=O)c3)cc2C(F)(F)F)CC1 | 0 | 10µM | 0 | 0 | ? | 0
CCN(CC)CCC(c1ccc(N(C)C)cc1)c1c(OC)cc(OC)c2c(-c3ccccc3)cc(=O)oc12 (configuration not stated) | 0 | 0 | 0 | -112 | 0 | 0
CCCC[C@@H](CC)COC(=O)C[C@H](C(=O)OC[C@H](CC)CCCC)S(=O)(=O)O | 0 | - | - | - | - | 0
COc1ccccc1C(=O)N1c2ccccc2C(C)(c2ccc(Cl)cc2)CC1(C)C (configuration not stated) | - | ? | - | - | 0 | 0
O=C(N/N=C/CCc1ccccc1)c1ccc(CN2c3cccc4cccc(c34)S2(=O)=O)cc1 | 0 | 0 | 0 | -78 | 0 | 0
Cc1cc(Nc2cccc(F)c2)nc(NCc2ccccc2)n1 | 0 | ? | 0 | 0 | 0 | 0
CC(=O)c1ccc(N2CCN(C(=O)CCc3nnc4n(C)c(=O)c5sccc5n34)CC2)cc1 | 0 | 0 | - | - | 0 | 0
CN(c1ncc(C(F)(F)F)cc1Cl)N1C(=O)c2cccc(N)c2C1=O | 0 | 3.2µM | 0 | 0 | 0 | 0
CN(C)c1ccc(C=Cc2nccc3ccccc23)cc1 | 0 | ? | - | - | 0 | 0
CN(Cc1ccc(F)cc1)C(=O)c1cccc(S(=O)(=O)N2CCN(c3ccc(F)cc3)CC2)c1 | 0 | 10µM | 0 | 0 | 0 | 0
NNc1ccc(Cl)nn1 | 0 | 10µM | 0 | 0 | ? | 0
CCN(CC(=O)Nc1c(F)cccc1F)C(=O)Cn1[nH]c(=O)c2ccccc2c1=O | 0 | 0 | 0 | 0 | 0 | 0
C=C(C)C(=O)Nc1cccc(C2=NOC3(C2)C[C@@H](C(N)=O)N(C(=O)CC(c2ccccc2)c2ccccc2)C3)c1 (some centres not stated) | 0 | 0 | 0 | 0 | 0 | 11µM
COc1ccccc1C(=O)NCc1nnnn1-c1ccc(C)c(C)c1 | - | 0 | - | - | 0 | 0
COc1cn(CC(=O)Nc2cc(C)ccc2C)c(CN2CCCCC2)cc1=O | - | 0 | - | - | 0 | 0
CC(C)(C)NC(=O)[C@H]1CC[C@H]2[C@@H]3CC=C4C=C(C(=O)O)CC[C@@]4(C)[C@H]3CC[C@]12C | 0 | - | - | - | - | 0
O=C(CSc1nc(-c2ccccc2)c2ccccc2n1)Nc1ccc(F)cc1 | - | 0 | - | - | 0 | 0
N=c1c2c(-c3ccccc3)c(-c3ccccc3)n(Cc3ccccc3)c2ncn1CCCn1ccnc1 | 0 | 7.94µM | 0 | 0 | 10µM | 0
C/C(=N\Nc1nc2ccccc2s1)c1ccc(Br)s1 | 0 | 10µM | 0 | 0 | ? | 0
Cc1cc(C)cc(NC(=O)c2cc(CN3CCCC3)on2)c1 | - | 0 | - | - | 0 | 0
Cc1ccc(C)c(NCC(=O)NNC(=S)Nc2ccccc2)c1 | 0 | 0 | -75 | 0 | 0 | 0
CC(=O)c1ccc(OCC(O)CN2CCN(Cc3ccccc3)CC2)cc1 (configuration not stated) | 0 | 0 | 0 | 0 | 0 | 0
CC(C)=CCC(C)(C)CNC(=O)NC1CCCCC1 | 0 | 10µM | 0 | 0 | 0 | 0
